This passage reports Potency and outcome results from PubChem BioAssay (NCATS).

The nature of test [1]: P-glycoprotein substrates identified in KB-8-5-11 adenocarcinoma cell line, qHTS therapeutic library screen (AID 1346987; active = well fitted curve in the direction sought with a large enough effect; an effect the other way counts as inactive or inconclusive; note: nearly all actives have a fitted effect of over 65% in size; note: potency is the fitted concentration of half-maximal effect). The procedure, abridged: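 Human cervical adenocarcinoma KB-8-5-11 cells, selected in colchicine to over-express P-gp and assayed without it, were exposed for 72 h to titrated compounds. An ATP-based luminescent viability signal gave AC50.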
In general terms: In qHTS, concentration-response curves come from the screen itself.

Test [2] can be described thus: Natriuretic polypeptide receptor (hNpr1) antagonism - Pilot counterscreen GloSensor control cell line (AID 1347045). Note: potency is the fitted concentration of half-maximal effect. The procedure, abridged: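 The SNP-driven cGMP luminescence signal (50 uM, 20 min, room temperature) was measured in GloSensor HEK293 control cells. Compounds were tested as a LOPAC titration series and preincubated for 30-50 min.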
Background: The purpose of a counterscreen is to sort out artefacts and off-target activity.

For test [3], the target named is Atrial natriuretic peptide receptor 1 (Homo sapiens) (UniProt P16066). Nature of the test: Natriuretic polypeptide receptor (hNpr1) antagonism - Pilot screen (AID 1347049).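 Note: HEK293 cells with hNpr1 and GloSensor cGMP luciferase stimulated by 0.1 nM hNppA; agonist-evoked cGMP luminescence read 20 min after hNppA addition.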 Note: potency is the fitted concentration of half-maximal effect. The procedure, abridged:
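Cells expressing receptor plus cGMP biosensor are seeded and incubated overnight at 37C, then loaded with GloSensor reagent (2% final) at room temperature for 2 h. Library compounds go on for 30 min. A pre-read precedes agonist (hNppA, 0.1 nM final) and a 20-min readout.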

Test [4] deals with Atrial natriuretic peptide receptor 2 (Homo sapiens) (UniProt P20594). Put plainly: Natriuretic polypeptide receptor (hNpr2) antagonism - Pilot subtype selectivity assay (AID 1347050). Note: potency is the fitted concentration of half-maximal effect. The procedure, abridged: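 Read-out: GloSensor luminescence (CCD imager), baseline vs post-stimulation. HEK293 cells expressing hNpr2; compounds pre-incubated 30-50 min at ambient temperature; hNppC 1 nM final, 20 min.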

Test [5] deals with Tyrosine-protein phosphatase non-receptor type substrate 1 (Homo sapiens) + Leukocyte surface antigen CD47 (Homo sapiens) (UniProt P78324+Q08722). Put plainly: CD47-SIRPalpha protein protein interaction - LANCE assay qHTS validation (AID 1347057; active = well fitted curve in the direction sought with a large enough effect in the signal ratio, with a control signal flat, not every such curve was filed as active; the % refers to the signal ratio; note: series mostly up to about 38 µM). The procedure, abridged:
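Inhibition of soluble CD47/SIRPalpha ectodomain association by titrated compounds, measured as 665/615 nm time-resolved FRET ratio after sequential 30 min room-temperature incubations.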

Test [6] can be described thus: NS1 protein of Zika virus - qHTS assay to identify small molecule inhibitors in human HEK 293 cells (AID 1347053; active = well fitted curve in the direction sought with a large enough effect; an effect the other way counts as inactive or inconclusive; note: series mostly up to about 46 µM; nearly all actives have a fitted effect of over 55% in size). In outline: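 Compound-treated (1 h pre-infection) HEK 293 cells infected with ZIKV MR766, MOI = 0.5; after 24 h at 37 C, NS1 read by TR-FRET; data normalized to uninfected and infected controls.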

Results filed as inconclusive are left out. Active and inactive are the calls of the source. Unless noted, calls come from the whole dose curve.

Sequence of Atrial natriuretic peptide receptor 2 (Homo sapiens) (P20594 whole entry, looked up): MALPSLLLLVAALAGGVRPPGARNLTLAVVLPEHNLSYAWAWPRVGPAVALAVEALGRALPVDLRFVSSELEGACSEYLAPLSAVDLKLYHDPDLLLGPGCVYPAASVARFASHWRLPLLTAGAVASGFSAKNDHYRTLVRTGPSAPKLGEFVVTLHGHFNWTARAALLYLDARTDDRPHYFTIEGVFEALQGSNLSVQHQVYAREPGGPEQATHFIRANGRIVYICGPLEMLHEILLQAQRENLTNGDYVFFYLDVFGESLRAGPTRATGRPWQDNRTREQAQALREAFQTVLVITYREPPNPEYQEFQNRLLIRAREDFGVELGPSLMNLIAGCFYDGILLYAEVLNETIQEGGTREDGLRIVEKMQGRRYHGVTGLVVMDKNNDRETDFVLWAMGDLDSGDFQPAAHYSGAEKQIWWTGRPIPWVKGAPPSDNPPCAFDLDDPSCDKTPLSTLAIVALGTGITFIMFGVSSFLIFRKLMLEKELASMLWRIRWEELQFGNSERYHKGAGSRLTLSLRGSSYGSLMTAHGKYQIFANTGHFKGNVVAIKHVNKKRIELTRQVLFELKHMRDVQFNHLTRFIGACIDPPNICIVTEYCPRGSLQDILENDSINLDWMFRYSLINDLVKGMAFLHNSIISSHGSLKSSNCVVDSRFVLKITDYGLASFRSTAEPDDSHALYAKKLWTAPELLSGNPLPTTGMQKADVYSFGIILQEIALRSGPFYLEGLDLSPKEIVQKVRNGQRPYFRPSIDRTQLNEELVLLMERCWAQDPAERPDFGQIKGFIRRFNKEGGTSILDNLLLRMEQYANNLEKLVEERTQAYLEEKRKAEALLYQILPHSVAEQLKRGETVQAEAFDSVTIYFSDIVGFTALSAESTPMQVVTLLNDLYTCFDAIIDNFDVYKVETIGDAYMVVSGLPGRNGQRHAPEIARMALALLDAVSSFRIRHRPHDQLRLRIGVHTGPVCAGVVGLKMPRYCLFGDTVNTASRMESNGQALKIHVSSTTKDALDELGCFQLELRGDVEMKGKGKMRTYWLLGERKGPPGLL
Sequence of Atrial natriuretic peptide receptor 1 (Homo sapiens) (P16066 whole entry, looked up): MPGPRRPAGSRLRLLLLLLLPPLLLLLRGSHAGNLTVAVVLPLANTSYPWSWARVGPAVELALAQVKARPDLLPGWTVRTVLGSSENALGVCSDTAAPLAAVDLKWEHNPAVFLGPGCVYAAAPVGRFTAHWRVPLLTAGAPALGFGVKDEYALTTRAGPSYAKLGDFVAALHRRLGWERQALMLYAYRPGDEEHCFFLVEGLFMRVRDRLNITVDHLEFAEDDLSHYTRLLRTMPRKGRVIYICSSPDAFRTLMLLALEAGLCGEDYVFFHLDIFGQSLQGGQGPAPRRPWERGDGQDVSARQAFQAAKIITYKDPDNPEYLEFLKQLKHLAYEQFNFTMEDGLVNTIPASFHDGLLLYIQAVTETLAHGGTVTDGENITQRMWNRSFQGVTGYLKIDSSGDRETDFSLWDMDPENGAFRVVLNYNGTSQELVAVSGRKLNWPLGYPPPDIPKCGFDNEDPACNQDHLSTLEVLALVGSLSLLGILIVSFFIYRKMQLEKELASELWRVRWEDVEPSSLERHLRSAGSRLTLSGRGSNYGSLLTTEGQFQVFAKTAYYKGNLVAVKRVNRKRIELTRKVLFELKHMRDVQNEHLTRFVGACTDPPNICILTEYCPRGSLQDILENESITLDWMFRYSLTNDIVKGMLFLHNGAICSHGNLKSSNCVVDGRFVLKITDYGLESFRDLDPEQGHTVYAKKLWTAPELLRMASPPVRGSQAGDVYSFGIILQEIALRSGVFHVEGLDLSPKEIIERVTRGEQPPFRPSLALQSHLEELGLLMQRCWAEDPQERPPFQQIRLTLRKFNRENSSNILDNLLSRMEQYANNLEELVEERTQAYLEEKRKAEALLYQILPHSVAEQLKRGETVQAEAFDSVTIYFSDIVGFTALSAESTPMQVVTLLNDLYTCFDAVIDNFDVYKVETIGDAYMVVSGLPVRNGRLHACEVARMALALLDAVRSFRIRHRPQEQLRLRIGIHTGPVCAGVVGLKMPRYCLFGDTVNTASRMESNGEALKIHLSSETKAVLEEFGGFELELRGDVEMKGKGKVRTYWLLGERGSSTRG
Sequence of Tyrosine-protein phosphatase non-receptor type substrate 1 (Homo sapiens) + Leukocyte surface antigen CD47 (Homo sapiens) (P78324 whole entry, looked up, the tested form may be a part): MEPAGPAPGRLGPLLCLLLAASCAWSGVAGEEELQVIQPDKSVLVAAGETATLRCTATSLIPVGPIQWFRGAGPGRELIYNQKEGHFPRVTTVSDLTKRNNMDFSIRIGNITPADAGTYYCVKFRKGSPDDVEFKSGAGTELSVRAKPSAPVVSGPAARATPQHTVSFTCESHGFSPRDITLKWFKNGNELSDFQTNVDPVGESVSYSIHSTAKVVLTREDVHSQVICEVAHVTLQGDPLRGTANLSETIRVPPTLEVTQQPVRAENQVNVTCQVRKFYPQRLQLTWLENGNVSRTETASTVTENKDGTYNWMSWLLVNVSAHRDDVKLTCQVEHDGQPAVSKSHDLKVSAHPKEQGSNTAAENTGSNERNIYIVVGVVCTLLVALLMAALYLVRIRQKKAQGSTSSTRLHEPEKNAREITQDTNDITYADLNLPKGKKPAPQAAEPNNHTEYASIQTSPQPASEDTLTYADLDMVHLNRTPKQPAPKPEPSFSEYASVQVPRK
Sequence of Tyrosine-protein phosphatase non-receptor type substrate 1 (Homo sapiens) + Leukocyte surface antigen CD47 (Homo sapiens) (Q08722 whole entry, looked up, the tested form may be a part): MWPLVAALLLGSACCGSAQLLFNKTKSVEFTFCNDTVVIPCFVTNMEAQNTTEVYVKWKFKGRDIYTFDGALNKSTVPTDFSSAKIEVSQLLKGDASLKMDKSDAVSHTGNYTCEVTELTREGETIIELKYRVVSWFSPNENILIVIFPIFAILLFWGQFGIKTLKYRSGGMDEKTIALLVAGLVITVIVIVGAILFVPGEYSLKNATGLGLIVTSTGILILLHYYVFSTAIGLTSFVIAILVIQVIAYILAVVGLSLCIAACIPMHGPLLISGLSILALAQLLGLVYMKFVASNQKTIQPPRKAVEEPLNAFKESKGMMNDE

`CNC1(C)C2CCC(C2)C1(C)C` (centres undefined): the Potency result in test [1], in test [2], in test [3] and in test [4] was “inactive” throughout. Also, in test [5], the result was inactive.
For the molecule `CCn1cc(C(=O)O)c(=O)c2cc3c(cc21)OCO3`, the Potency entry in test [1], in test [2], in test [3] and in test [4] was “inactive” throughout. Further, the molecule was classed as inactive in test [6] and in test [5].
Regarding `CCCN(CCC)C(=O)C(CCC(=O)O)NC(=O)c1ccccc1` (centres undefined), the Potency result in test [1], in test [2], in test [3] and in test [4] was “inactive” throughout. For the same molecule, the outcome in test [5] was inactive.
Regarding `CC(C)[N+](C)(CCOC(=O)C1c2ccccc2Oc2ccccc21)C(C)C`, the Potency result in test [1], in test [2], in test [3] and in test [4] was “inactive” throughout. The outcome in test [5] was inactive.
Turning to `COCCOC(=O)C1=C(C)NC(C)=C(C(=O)OC(C)C)C1c1cccc([N+](=O)[O-])c1` (centres undefined), the Potency entry in test [2], in test [3] and in test [4] was “inactive” throughout. The result in test [6] was inactive.
Turning to `CN1CCN(CC(=O)N2c3ccccc3C(=O)Nc3cccnc32)CC1`, the Potency result in test [2], in test [3] and in test [4] was “inactive” throughout.
Consider `CSc1ccc(C(=O)c2[nH]c(=O)[nH]c2C)cc1`, for which the Potency entry in test [2], in test [3] and in test [4] was “inactive” each time.
As for `CC(=O)Oc1cc(C(C)C)c(OCCN(C)C)cc1C`, the Potency entry in test [1], in test [3] and in test [4] was “inactive” throughout. Further, the call in test [6] was inactive.
For the molecule `CCN(CC)CCCN(c1ccccc1)C1Cc2ccccc2C1`, the Potency in test [1] was 10.3 µM (active). Also, the Potency entry in test [2] and in test [3] was “inactive” in each case. The result in test [6] and in test [5] was inactive.
For `CCCN(CCC)CCc1cccc2c1CC(=O)N2`, the Potency entry in test [1], in test [2], in test [3] and in test [4] was “inactive” each time. For the same molecule, in test [5], the result was inactive.
Take `CN(C)CC/C=C1\c2ccccc2COc2ccccc21`: the Potency result in test [2], in test [3] and in test [4] was “inactive” each time.
With `COC(=O)C1=C(C)NC(C)=C(C(=O)OC(C)(C)CN(C)CCC(c2ccccc2)c2ccccc2)C1c1cccc([N+](=O)[O-])c1` (centres undefined), the Potency in test [1] was 9.2 µM (active). The Potency entry in test [3] and in test [4] was “inactive” in each case. In test [5], the result was inactive.
Regarding `CCCCOCCOCCOCc1cc2c(cc1CCC)OCO2`, the Potency result in test [1] was “inactive”. Moreover, the call in test [6] was inactive.
On to `C[C@@H](O)[C@H]1C(=O)N2C(C(=O)O)=C(SCCN=CN)C[C@H]12`, for which the Potency entry in test [1], in test [2], in test [3] and in test [4] was “inactive” in each case. Also, the outcome in test [5] was inactive.
Take `NC(=Nc1ccccc1)Nc1ccccc1`: the Potency entry in test [1] is “inactive”. Besides, in test [6], the result was inactive.
On to `Cc1cccc(C)c1NC(=O)C(C)N` (centres undefined), for which the Potency entry in test [2], in test [3] and in test [4] was “inactive” throughout. Moreover, the molecule was classed as inactive in test [6].
On to `CC(C)NCC(O)c1cc(O)cc(O)c1` (centres undefined), for which the Potency entry in test [2], in test [3] and in test [4] was “inactive” throughout.
`OCCN1CCN(CC/C=C2/c3ccccc3Sc3ccc(C(F)(F)F)cc32)CC1`: the Potency in test [1] was 18.4 µM (active). The Potency entry in test [3] and in test [4] was “inactive” in each case. In addition, the result in test [5] was inactive.
Regarding `OC(CCN1CCCCC1)(c1ccccc1)C1CCCCC1` (centres undefined), the Potency result in test [1] and in test [3] was “inactive” in each case. Further, in test [6], the molecule was classed as inactive.
As to `O=C(O)CCCCCCCC(=O)O`, the Potency result in test [1], in test [2], in test [3] and in test [4] was “inactive” each time. Besides, in test [5], the outcome was inactive.
`CC(C)(C)c1ccc(C(=O)CCCN2CCC(OC(c3ccccc3)c3ccccc3)CC2)cc1`: the Potency in test [1] is 20.6 µM (active). The Potency result in test [3] and in test [4] was “inactive” throughout. The result in test [6] and in test [5] was inactive.
For the molecule `CCCCNc1c(C(=O)OCC)c(C)nc2c1cnn2CC`, the Potency result in test [2], in test [3] and in test [4] was “inactive” throughout. In addition, the call in test [6] was inactive.
For the molecule `c1cc(CN2CCCCC2)cc(OCCCNc2nc3ccccc3s2)c1`, the Potency in test [1] is 14.6 µM (active). Further, the Potency result in test [3] and in test [4] was “inactive” throughout. For the same molecule, the result in test [5] was inactive.
With `CCCCCN(CCCCC)C(=O)C(CCC(=O)O)NC(=O)c1ccc(Cl)c(Cl)c1` (centres undefined), the Potency result in test [1], in test [2], in test [3] and in test [4] was “inactive” each time. Further, the result in test [5] was inactive.
As for `CC(=O)[C@]1(O)Cc2c(O)c3c(c(O)c2[C@@H](O[C@H]2C[C@H](N)[C@H](O)[C@H](C)O2)C1)C(=O)c1ccccc1C3=O`, in test [1], the Potency is 4.11 µM (active). The Potency entry in test [3] and in test [4] was “inactive” throughout.
With `COCC(=O)O[C@]1(CCN(C)CCCc2nc3ccccc3[nH]2)CCc2cc(F)ccc2[C@@H]1C(C)C`, the Potency in test [1] is 2.31 µM (active); in test [2], 26.1 µM (active). Moreover, in test [3], the Potency entry is “inactive”. For the same molecule, the call in test [6] and in test [5] was inactive.
On to `CCN1CCC[C@H]1CNC(=O)c1c(O)c(Cl)cc(Cl)c1OC`, for which the Potency entry in test [1], in test [2], in test [3] and in test [4] was “inactive” in each case. For the same molecule, in test [5], the result was inactive.
As to `Cc1nc2c([nH]1)c(=O)n(C)c(=O)n2Cc1ccco1`, the Potency entry in test [1], in test [2], in test [3] and in test [4] was “inactive” each time. Moreover, the outcome in test [5] was inactive.
As for `CN=C(NC#N)NCCSCc1nc[nH]c1C`, the Potency entry in test [1], in test [2], in test [3] and in test [4] was “inactive” throughout. In addition, in test [5], the result was inactive.
Turning to `NC(=O)N1c2ccccc2C=Cc2ccccc21`, the Potency entry in test [1], in test [3] and in test [4] was “inactive” in each case. The result in test [6] and in test [5] was inactive.
Turning to `C[C@]12CCC(=O)C=C1CC[C@@H]1[C@@H]2C(=O)C[C@@]2(C)[C@H]1CC[C@]2(O)C(=O)CO`, the Potency result in test [1] and in test [4] was “inactive” in each case. Besides, the molecule was classed as inactive in test [6] and in test [5].
`CN(C)C(=O)Oc1cccc([N+](C)(C)C)c1`: the Potency result in test [1], in test [3] and in test [4] was “inactive” throughout. In addition, in test [5], the result was inactive.
For `O=C1NCN(c2ccccc2)C12CCN(CCCC(c1ccc(F)cc1)c1ccc(F)cc1)CC2`, the Potency in test [1] is 14.6 µM (active). For the same molecule, the Potency result in test [3] and in test [4] was “inactive” throughout. In addition, in test [6], the outcome was inactive.
For the molecule `COc1cc(Cc2cnc(N)nc2N)cc(OC)c1OC`, the Potency entry in test [1], in test [2], in test [3] and in test [4] was “inactive” throughout. In addition, the result in test [5] was inactive.
Regarding `COc1ccc(CN(CCN(C)C)c2ccccn2)cc1`, the Potency entry in test [1], in test [2] and in test [4] was “inactive” in each case. Further, in test [6], the result was inactive.
Consider `CNCCCN1c2ccccc2CCc2ccccc21`, for which the Potency result in test [1], in test [2] and in test [3] was “inactive” each time. Further, the outcome in test [6] and in test [5] was inactive.
`C[n+]1cc2c3c(ccc2c2ccc4cc5c(cc4c21)OCO5)OCO3`: the Potency was 2.07 µM (active) in test [2], 4.78 µM (active) in test [3] and 2.61 µM (active) in test [4].
As to `CN(C)CCCN1c2ccccc2Sc2ccccc21`, the Potency entry in test [2] and in test [3] was “inactive” each time.
For `C[C@]12C=CC(=O)C=C1CC[C@H]1[C@@H]3C[C@@H](O)[C@](O)(C(=O)CO)[C@@]3(C)C[C@H](O)[C@@]12F`, the Potency result in test [1], in test [3] and in test [4] was “inactive” throughout.
`CCNC(=O)N1CCN(CCCC(c2ccc(F)cc2)c2ccc(F)cc2)CC1`: the Potency is 16.4 µM (active) in test [1] and 11.7 µM (active) in test [2]. In addition, the molecule was classed as inactive in test [6] and in test [5].
